The subject of test [1] is Plasmodium falciparum Sir2 (PF13_0152, Sir2A). The experiment in a line: pfSir2 binders on small-molecule microarrays, primary screen, biochemical, small-molecule microarray, 635 nm fluorescence (AID 1098).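 Also: score merges spot fluorescence intensity with its signal-to-noise ratio.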 Particulars: small-molecule microarray binding, fluorescence 635 nm; higher = more signal.
Test [2] in a line: small-molecule microarray binders of probe aDKK1, primary screen, biochemical, biotinylated probe, 635/667 nm fluorescence (AID 1099).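 Also: score merges 667nm spot fluorescence with signal to noise across triplicate slides.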 Particulars: higher = more signal.
A short description of test [3]: small-molecule microarray binders of probe aCHRDL2, primary screen, biochemical, biotinylated probe, 635/667 nm fluorescence (AID 1100). The note with it: higher = more signal.
The nature of test [4]: splicing luciferase reporter signal modulators, primary screen, spliceosome inhibition project, cell-based, HEK293, splice +/- reporter (AID 1101).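 Also: HEK293 cells carrying a splicing-competent luciferase reporter gene; test concentration not given here.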 The note with it: luminescence, 24 h, higher = more signal, called active from +8 up or from −8 down. In general terms: Reporter assays use an easily measured gene product as a stand-in for the process of interest.
The target in test [5] is Fibroblast growth factor 10 (Homo sapiens) (UniProt O15520). The experiment in a line: FGF10 binders on small-molecule microarrays, primary screen, biochemical, small-molecule microarray, 635 nm fluorescence (AID 1102). Particulars: FGF10 binding, fluorescence 635 nm, higher = more signal.
Fibroblast growth factor 10 (Homo sapiens), sequence (O15520 whole entry, looked up): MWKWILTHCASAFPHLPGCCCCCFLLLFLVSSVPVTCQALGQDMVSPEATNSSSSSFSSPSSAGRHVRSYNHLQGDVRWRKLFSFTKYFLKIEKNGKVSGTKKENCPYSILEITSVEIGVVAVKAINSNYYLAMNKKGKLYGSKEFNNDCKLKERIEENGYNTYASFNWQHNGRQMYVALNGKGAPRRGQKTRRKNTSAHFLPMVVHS
Test [6] concerns glycogen synthase kinase-3 (GSK3A per assay name; protocol says GSK3B). The experiment in a line: GSK3 binders on small-molecule microarrays, primary screen, biochemical, small-molecule microarray, 635 nm fluorescence, GSK3A (AID 1103). Also: the record names both GSK3A and GSK3B. Particulars: small-molecule microarray binding, fluorescence 635 nm; higher = more signal.
The target of test [7] is Epidermal growth factor receptor (Homo sapiens) (UniProt P00533). The experiment in a line: EGFR binders on small-molecule microarrays, primary screen, biochemical, small-molecule microarray, 635 nm fluorescence (AID 1104).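 Also: score merges 667 nm emission intensity with spot signal to noise over triplicate slides.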 The note with it: EGFR binding, higher = more signal.
Epidermal growth factor receptor (Homo sapiens), sequence (P00533 whole entry, looked up): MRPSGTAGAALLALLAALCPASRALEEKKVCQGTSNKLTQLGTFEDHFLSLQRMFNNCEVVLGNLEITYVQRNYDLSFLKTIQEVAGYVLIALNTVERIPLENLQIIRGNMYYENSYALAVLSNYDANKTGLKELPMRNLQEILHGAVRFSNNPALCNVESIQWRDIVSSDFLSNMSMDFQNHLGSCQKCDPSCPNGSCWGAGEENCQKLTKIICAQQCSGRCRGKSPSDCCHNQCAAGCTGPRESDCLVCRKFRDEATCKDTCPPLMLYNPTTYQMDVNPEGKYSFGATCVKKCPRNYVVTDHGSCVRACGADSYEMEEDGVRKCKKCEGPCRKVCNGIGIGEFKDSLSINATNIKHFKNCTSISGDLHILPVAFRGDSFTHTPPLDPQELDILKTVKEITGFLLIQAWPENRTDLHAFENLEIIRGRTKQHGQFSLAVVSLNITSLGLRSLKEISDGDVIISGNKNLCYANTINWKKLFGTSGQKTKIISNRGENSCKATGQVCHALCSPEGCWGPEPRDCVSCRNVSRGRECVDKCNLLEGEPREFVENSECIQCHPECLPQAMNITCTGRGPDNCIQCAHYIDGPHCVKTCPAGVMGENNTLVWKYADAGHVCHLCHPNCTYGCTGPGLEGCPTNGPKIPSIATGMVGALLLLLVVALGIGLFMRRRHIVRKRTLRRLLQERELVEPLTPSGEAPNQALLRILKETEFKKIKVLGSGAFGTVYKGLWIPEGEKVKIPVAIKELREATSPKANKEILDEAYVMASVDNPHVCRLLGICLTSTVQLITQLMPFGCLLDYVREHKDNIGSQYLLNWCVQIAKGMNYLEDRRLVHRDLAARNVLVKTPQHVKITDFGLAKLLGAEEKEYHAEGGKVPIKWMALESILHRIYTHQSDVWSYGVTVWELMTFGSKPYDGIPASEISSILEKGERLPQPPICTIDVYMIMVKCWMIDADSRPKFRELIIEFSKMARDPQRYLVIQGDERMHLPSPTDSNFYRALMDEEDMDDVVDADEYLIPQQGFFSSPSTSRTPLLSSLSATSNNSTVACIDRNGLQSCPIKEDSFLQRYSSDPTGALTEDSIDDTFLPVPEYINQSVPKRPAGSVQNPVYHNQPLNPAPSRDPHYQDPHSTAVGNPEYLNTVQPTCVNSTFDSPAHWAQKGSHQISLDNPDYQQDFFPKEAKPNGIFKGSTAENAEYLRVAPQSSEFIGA
The target of test [8] is Follistatin-related protein 3 (Homo sapiens) (UniProt O95633). The experiment in a line: FSTL3 binders on small-molecule microarrays, primary screen, biochemical, small-molecule microarray, 635 nm fluorescence (AID 1105).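 Also: score merges emission near 667 nm and signal to noise per printed spot across three slides.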 Particulars: FSTL3 binding, higher = more signal.
Follistatin-related protein 3 (Homo sapiens), sequence (O95633 whole entry, looked up): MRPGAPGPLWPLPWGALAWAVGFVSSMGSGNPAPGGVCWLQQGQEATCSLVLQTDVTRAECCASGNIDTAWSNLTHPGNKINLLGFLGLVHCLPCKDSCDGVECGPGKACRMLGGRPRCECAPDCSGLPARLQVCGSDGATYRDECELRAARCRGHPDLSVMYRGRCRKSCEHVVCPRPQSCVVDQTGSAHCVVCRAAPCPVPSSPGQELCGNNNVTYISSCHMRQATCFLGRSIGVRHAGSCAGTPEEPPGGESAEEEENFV
Test [9] concerns the target Dickkopf-related protein 1 (Homo sapiens) (UniProt O94907). The experiment in a line: DKK1 binders on small-molecule microarrays, primary screen, biochemical, small-molecule microarray, 635 nm fluorescence scan (AID 1106).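 Also: score merges emission near 667 nm with signal to noise over three replicate slides.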 Particulars: DKK1 binding, higher = more signal.
For test [10], the system named is Inhibin beta A chain (activin A). The experiment in a line: INHBA (activin A) binders on microarrays, primary screen, biochemical, small-molecule microarray, 635 nm fluorescence scan (AID 1107).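 Also: mouse activin A protein probed at 4.33 µg/mL on printed slides; score merges bound-protein fluorescence near 667 nm with spot signal-to-noise.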 Particulars: small-molecule microarray binding, higher = more signal.
The subject of test [11] is Human papillomavirus type 1a protein E7 (residues 44-93). The experiment in a line: HPV1a E7 fragment binders on microarrays, primary screen, biochemical, small-molecule microarray, residues 44-93, 635 nm fluorescence (AID 1108).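 Also: E7 fragment applied at 1 µg/mL in TBST for 1 h at 4 C; score combines spot fluorescence with its signal to noise ratio.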 Particulars: small-molecule microarray binding, fluorescence 635 nm; higher = more signal.
The nature of test [12]: modulators of HCV replicon luciferase signal, primary screen, HCV replication inhibitor project, Huh7 cells, luciferase reporter (AID 1109).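 Also: huh7 hepatoma cells harbouring a luciferase neomycin HCV replicon reporter; luciferase luminescence as measure of HCV replicon replication; test concentration not given here.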 Particulars: 48 h, higher = more signal.
Test [13] concerns the target Left-right determination factor 2 (Homo sapiens) (UniProt O00292). The experiment in a line: LEFTY2 binders on small-molecule microarrays, primary screen, biochemical, small-molecule microarray, 635 nm fluorescence scan (AID 1110). Particulars: LEFTY2 binding, higher = more signal.
Test [14] addresses Calmodulin-1 (Homo sapiens) (UniProt P0DP23). The experiment in a line: CALM1 binders on microarrays, EGTA buffer, profiling panel, biochemical, small-molecule microarray, Cy5-labelled CALM1 (AID 1111).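 Also: labelled calmodulin applied in Tris saline Tween buffer holding calcium plus EGTA and DTT.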 Particulars: Cy5-CALM1 binding fluorescence, higher = more signal.
Test [15] shares this target. The experiment in a line: calcium-bound CALM1 binders on microarrays, profiling panel, artefact control for SMM control-protein annotation, biochemical, small-molecule microarray, Cy5-labelled CALM1, plus calcium (AID 1112).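 Also: score merges spot fluorescence with signal to noise from triplicate slides.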 Particulars: Cy5-CALM1 binding fluorescence, higher = more signal.
A short description of test [16]: small-molecule microarray binders of probe aWnt5a, primary screen, biochemical, biotinylated probe, 635/667 nm fluorescence (AID 1113).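 Also: score merges 667 nm fluorescence intensity with signal-to-noise per printed feature.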 The note with it: higher = more signal.
Test [17] is described as follows: small-molecule microarray binders of probe aShh, primary screen, biochemical, biotinylated probe, 635/667 nm fluorescence (AID 1114).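 Also: probe is biotin-labelled aShh protein from a stem cell growth factor screen; measures binding of labelled protein to compounds printed on the slide; score merges feature fluorescence at 667 nm with signal-to-noise.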 Particulars: higher = more signal.
Test [18] is described as follows: small-molecule microarray binders of probe aNog, primary screen, biochemical, biotinylated probe, 635/667 nm fluorescence (AID 1115).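 Also: probe is biotinylated aNog protein used at 0.15 µg/mL for 1 h at 4 C; z-score combines 667 nm fluorescence of each spot with its signal to noise.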 The note with it: higher = more signal.
The target of test [19] is Torsin-1A-interacting protein 1 (Homo sapiens) (UniProt Q5JTV8). The experiment in a line: LAP1 binders from COS7 cell lysate, primary screen, small-molecule microarray, 635/667 nm fluorescence (AID 1116). Particulars: COS7-hLAP1 lysate binding, 635 nm fluorescence, higher = more signal.
Torsin-1A-interacting protein 1 (Homo sapiens), sequence (Q5JTV8 whole entry, looked up): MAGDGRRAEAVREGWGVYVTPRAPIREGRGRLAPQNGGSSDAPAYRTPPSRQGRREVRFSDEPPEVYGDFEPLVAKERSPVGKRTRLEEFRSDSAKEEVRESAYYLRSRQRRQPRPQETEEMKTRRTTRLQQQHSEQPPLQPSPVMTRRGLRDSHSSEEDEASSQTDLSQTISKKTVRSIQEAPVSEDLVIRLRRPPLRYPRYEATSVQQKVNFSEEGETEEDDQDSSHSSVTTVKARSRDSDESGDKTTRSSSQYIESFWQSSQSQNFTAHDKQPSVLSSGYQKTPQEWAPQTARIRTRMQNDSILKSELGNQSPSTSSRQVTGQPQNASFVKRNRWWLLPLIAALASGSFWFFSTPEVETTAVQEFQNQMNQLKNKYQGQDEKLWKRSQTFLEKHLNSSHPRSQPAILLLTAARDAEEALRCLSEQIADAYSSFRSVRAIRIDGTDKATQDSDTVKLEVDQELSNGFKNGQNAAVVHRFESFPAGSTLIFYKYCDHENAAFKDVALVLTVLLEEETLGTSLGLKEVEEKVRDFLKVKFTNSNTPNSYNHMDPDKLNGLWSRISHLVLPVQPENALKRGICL
For test [20], the target named is Alpha-bungarotoxin (Bungarus multicinctus) (UniProt P60615). The experiment in a line: alpha-bungarotoxin binders on microarray, profiling panel, artefact control for SMM control protein annotation, biochemical, small-molecule microarray, Alexa647 label, 635/667 nm fluorescence (AID 1117). The note with it: alpha-BTX-A647 binding fluorescence, higher = more signal.
Alpha-bungarotoxin (Bungarus multicinctus), sequence (P60615 whole entry, looked up): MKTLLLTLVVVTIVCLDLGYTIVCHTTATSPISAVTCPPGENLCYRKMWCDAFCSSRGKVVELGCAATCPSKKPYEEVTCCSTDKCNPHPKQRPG

Calls of active or inactive are those of the source.

Left-right determination factor 2 (Homo sapiens), sequence (O00292 whole entry, looked up): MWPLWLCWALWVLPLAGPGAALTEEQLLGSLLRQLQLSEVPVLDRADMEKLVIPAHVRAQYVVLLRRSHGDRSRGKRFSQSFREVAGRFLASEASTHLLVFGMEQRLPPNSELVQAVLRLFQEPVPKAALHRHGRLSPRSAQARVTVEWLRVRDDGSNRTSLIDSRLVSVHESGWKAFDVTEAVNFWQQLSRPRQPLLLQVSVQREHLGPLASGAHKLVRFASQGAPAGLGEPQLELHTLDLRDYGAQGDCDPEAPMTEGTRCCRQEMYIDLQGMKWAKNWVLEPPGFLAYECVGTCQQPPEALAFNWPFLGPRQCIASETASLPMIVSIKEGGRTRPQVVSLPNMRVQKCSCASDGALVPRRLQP
Dickkopf-related protein 1 (Homo sapiens), sequence (O94907 whole entry, looked up): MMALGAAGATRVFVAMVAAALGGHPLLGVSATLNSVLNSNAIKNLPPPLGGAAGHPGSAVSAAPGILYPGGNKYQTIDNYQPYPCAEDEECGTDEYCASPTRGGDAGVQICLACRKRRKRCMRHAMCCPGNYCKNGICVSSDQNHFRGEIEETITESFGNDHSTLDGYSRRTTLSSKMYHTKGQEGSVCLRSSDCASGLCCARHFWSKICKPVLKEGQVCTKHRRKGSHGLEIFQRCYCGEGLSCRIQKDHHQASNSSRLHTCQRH

On to `[N-]=[N+]=Nc1ccccc1[C@H]1OC(c2ccc(OCCCO)cc2)=N[C@@]1(Cc1ccccc1)C(=O)N1CCOCC1`, for which the composite z-score in test [1] was found to be 1.43; in test [2], 1.14; in test [3], 1.08; in test [5] it was 1.31; in test [6] it was 0.921; in test [7], 0.73. Further, the composite z-score in test [8] was 1.07; in [9], 0.477; in [10], 1.11; in [11], 1.1; in [13] it was 0.103; in test [14], 2.25. For the same molecule, the composite z-score in [15] is 0.937; in test [16] it was -0.0748; in [17] it was 0.886; in test [18], 0.88; in test [19] it was 1.32; in [20], 1.73. In addition, the z-score was 0.439 (inactive) in [4] and -2.37 in test [12].

On to `C=CCN1C(=O)[C@]2(Cc3ccccc3)N=C(c3ccc(OCCCO)cc3)O[C@@H]2c2ccccc21`, for which the composite z-score in test [1] was found to be 1.16; in [2], 0.0729; in [3] it was 0.795; in [5] it was 0.755; in test [6], 1.27; in [7] it was 0.781. For the same molecule, the composite z-score in test [8] was found to be 0.878; in test [9], 0.547; in [10], 1.13; in test [11], 1.45; in test [13], 0.993; in [14], 0.893. Also, the composite z-score is -0.672 in test [15]; -0.0519 in test [16]; 0.531 in test [17]; -0.802 in [18]; 0.251 in [19]; 1.04 in test [20]. The z-score in test [4] was -1.37 (inactive); in test [12] it was -1.84.

With `O=C1NC(=O)C2C1C=CC(C(O)c1ccc(-c3ccccc3)s1)N2Nc1ccc(Cl)cc1Cl` (stereo not given), the composite z-score in [1] was 1.02; in test [2] it was -0.214; in test [3], 0.956; in [5] it was 0.227; in test [6], 0.508; in [7], 0.112. Also, the composite z-score is 0.992 in test [8]; -0.729 in [9]; 0.959 in test [10]; 1.29 in test [11]; -0.114 in test [13]; 1.65 in [14]. For the same molecule, the composite z-score is 1.03 in [15]; 0.1 in [16]; 0.213 in test [17]; -0.358 in test [18]; 0.712 in test [19]; 1.06 in test [20]. The z-score is 0.624 (inactive) in [4] and 1.7 in [12].

For `CCOC(=O)C[C@H]1[C@H](OC(=O)c2cc3ccccc3oc2=O)[C@@H](NC(=O)CC(C)C)c2cc(OCCCO)ccc2N1C(=O)c1ccccc1`, the composite z-score in test [1] is 0.0288; in [2], -0.179; in [3], -0.428; in test [5] it was 0.644; in test [6] it was 0.53; in [7], 0.393. The composite z-score is 0.358 in test [8]; 0.371 in test [9]; -0.0294 in [10]; 0.886 in test [11]; 0.371 in test [13]; -0.299 in test [14]. In addition, the composite z-score in test [15] was -0.543; in test [16], 0.0317; in [17] it was -0.0011; in test [18] it was 0.819; in test [19], 0.124; in test [20] it was 1.06. In addition, the results for the z-score in test [4] and in [12] were -1.04 (inactive) and 0.186, respectively.

In the case of `CC(C)Cc1ccc(CN2CC[C@@H](N)C2)cc1`, the composite z-score in test [1] is 0.472; in test [2] it was -0.459; in test [3], -0.275; in [5], -1.16; in test [6], -0.727; in test [7], -1.06. Moreover, the composite z-score in test [8] is -0.431; in test [9] it was -0.444; in [10] it was 0.419; in test [11] it was -2.06; in test [13], -0.669; in test [14], -0.387. Also, the composite z-score is 0.36 in test [15]; -0.274 in [16]; -0.147 in test [17]; 0.023 in test [18]; -1.24 in test [19]; -0.118 in test [20]. Further, the z-score in test [4] is -1.75 (inactive); in [12] it was -4.41.
